PubChem BioAssay AID1159580 (chemical genetic matrix, 2015)
Screen size: about 5,500 compounds; about 2,000 (36%) were called active. Inconclusive results (about 18%) are left out. Rule as the data show it: active = normalized growth mostly below about 0.91 (no sharp cut-off); inconclusive = no clear call, values can overlap the other calls; inactive = mostly above about 0.92. The list shows a part of the results.

Assay: chemical genetic growth profiling, strain panel (AID 1159580);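 also: tested at 20 µM; growth read once vehicle control cultures reached saturation at 30 °C; 1 = growth at the plate median or of vehicle wells; lower values mean less growth of the strain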
Settings: growth OD

Measured: normalized growth

S=c1[nH]c2ccccc2s1
active: S. cerevisiae deletion strains, locus YLR262C, strain YPT6 (second series), active compounds read low 0.82 | S. cerevisiae deletion strains, locus YNL183C, strain NPR1, active compounds read low 0.751 | S. cerevisiae deletion strains, locus YOL006C, strain TOP1, active compounds read low 0.417 | S. cerevisiae deletion strains, locus YOR106W, strain vam3, active compounds read low 0.865 | S. cerevisiae deletion strains, locus YOR231W, strain MKK1, active compounds read low 0.798 | S. cerevisiae deletion strains, locus YPL051W, strain arl3, active compounds read low 0.904
inactive: S. cerevisiae deletion strains, locus YKL009W, strain mrt4, active compounds read low 0.996 | S. cerevisiae deletion strains, locus YKL068W, active compounds read low 1.02 | S. cerevisiae deletion strains, locus YKL085W, strain MDH1 (second series), active compounds read low 1.01 | S. cerevisiae deletion strains, locus YKL085W, strain MDH1, active compounds read low 1.01 | S. cerevisiae deletion strains, locus YKL160W, strain elf1, active compounds read low 1.01 | S. cerevisiae deletion strains, locus YKL190W, strain CNB1, active compounds read low 0.99 | S. cerevisiae deletion strains, locus YKR001C, strain vps1, active compounds read low 0.954 | S. cerevisiae deletion strains, locus YKR026C, strain gcn3, active compounds read low 0.992 | S. cerevisiae deletion strains, locus YKR091W, strain srl3, active compounds read low 0.999 | S. cerevisiae deletion strains, locus YLL001W, strain dnm1, active compounds read low 0.992 | S. cerevisiae deletion strains, locus YLL026W, active compounds read low 0.989 | S. cerevisiae deletion strains, locus YLL041C, strain sdh2, active compounds read low 0.98 | S. cerevisiae deletion strains, locus YLR027C, strain aat2, active compounds read low 0.972 | S. cerevisiae deletion strains, locus YLR039C, strain RIC1, active compounds read low 0.858 | S. cerevisiae deletion strains, locus YLR058C, strain SHM2, active compounds read low 0.962 | S. cerevisiae deletion strains, locus YLR102C, strain apc9, active compounds read low 1.01 | S. cerevisiae deletion strains, locus YLR113W, strain HOG1, active compounds read low 0.919 | S. cerevisiae deletion strains, locus YLR221C, strain rsa3, active compounds read low 0.936 | S. cerevisiae deletion strains, locus YLR258W, strain gsy2, active compounds read low 0.988 | S. cerevisiae deletion strains, locus YLR262C, strain YPT6, active compounds read low 0.921 | S. cerevisiae deletion strains, locus YLR268W, strain sec22, active compounds read low 0.932 | S. cerevisiae deletion strains, locus YLR320W, strain mms22, active compounds read low 0.967 | S. cerevisiae deletion strains, locus YLR330W, strain CHS5, active compounds read low 0.997 | S. cerevisiae deletion strains, locus YLR342W, strain FKS1 (second series), active compounds read low 0.808 | S. cerevisiae deletion strains, locus YLR342W, strain FKS1, active compounds read low 0.972 | S. cerevisiae deletion strains, locus YLR357W, strain rsc2, active compounds read low 0.879 | S. cerevisiae deletion strains, locus YLR370C, strain arc18, active compounds read low 0.971 | S. cerevisiae deletion strains, locus YLR371W, strain rom2, active compounds read low 1.01 | S. cerevisiae deletion strains, locus YLR384C, strain iki3, active compounds read low 0.982 | S. cerevisiae deletion strains, locus YLR418C, strain cdc73, active compounds read low 0.907 | S. cerevisiae deletion strains, locus YML016C, strain PPZ1, active compounds read low 0.973 | S. cerevisiae deletion strains, locus YML032C, strain rad52, active compounds read low 1 | S. cerevisiae deletion strains, locus YML120C, strain ndi1, active compounds read low 1.07 | S. cerevisiae deletion strains, locus YML124C, strain tub3, active compounds read low 1.01 | S. cerevisiae deletion strains, locus YMR058W, strain fet3, active compounds read low 0.947 | S. cerevisiae deletion strains, locus YMR078C, strain ctf18, active compounds read low 1 | S. cerevisiae deletion strains, locus YMR125W, strain sto1, active compounds read low 1.11 | S. cerevisiae deletion strains, locus YMR129W, active compounds read low 0.993 | S. cerevisiae deletion strains, locus YMR205C, strain PFK2, active compounds read low 1.03 | S. cerevisiae deletion strains, locus YMR223W, strain ubp8, active compounds read low 0.95 | S. cerevisiae deletion strains, locus YMR231W, strain pep5, active compounds read low 0.973 | S. cerevisiae deletion strains, locus YMR263W, strain SAP30, active compounds read low 0.994 | S. cerevisiae deletion strains, locus YMR307W, strain GAS1, active compounds read low 0.862 | S. cerevisiae deletion strains, locus YNL067W, strain RPL9B, active compounds read low 0.992 | S. cerevisiae deletion strains, locus YNL071W, strain lat1, active compounds read low 0.929 | S. cerevisiae deletion strains, locus YNL128W, strain TEP1, active compounds read low 1.02 | S. cerevisiae deletion strains, locus YNL153C, strain GIM3, active compounds read low 0.973 | S. cerevisiae deletion strains, locus YNL209W, strain ssb2, active compounds read low 0.984 | S. cerevisiae deletion strains, locus YNL233W, strain BNI4, active compounds read low 0.985 | S. cerevisiae deletion strains, locus YNL248C, strain rpa49, active compounds read low 0.974 | S. cerevisiae deletion strains, locus YNL250W, strain rad50, active compounds read low 1.01 | S. cerevisiae deletion strains, locus YNL271C, strain bni1, active compounds read low 0.99 | S. cerevisiae deletion strains, locus YNL298W, strain CLA4, active compounds read low 1.01 | S. cerevisiae deletion strains, locus YNL307C, strain MCK1, active compounds read low 0.97 | S. cerevisiae deletion strains, locus YNL322C, strain KRE1 (second series), active compounds read low 1.02 | S. cerevisiae deletion strains, locus YNL322C, strain KRE1, active compounds read low 1 | S. cerevisiae deletion strains, locus YNR049C, strain mso1, active compounds read low 0.983 | S. cerevisiae deletion strains, locus YNR052C, strain pop2, active compounds read low 0.984 | S. cerevisiae deletion strains, locus YOL012C, strain htz1 0.93 | S. cerevisiae deletion strains, locus YOL147C, strain pex11, active compounds read low 0.99 | S. cerevisiae deletion strains, locus YOR001W, strain rrp6, active compounds read low 0.943 | S. cerevisiae deletion strains, locus YOR061W, strain CKA2, active compounds read low 0.985 | S. cerevisiae deletion strains, locus YOR069W, strain VPS5, active compounds read low 0.99 | S. cerevisiae deletion strains, locus YOR070C, strain gyp1, active compounds read low 0.97 | S. cerevisiae deletion strains, locus YOR080W, strain dia2, active compounds read low 0.992 | S. cerevisiae deletion strains, locus YOR083W, strain WHI5, active compounds read low 0.997 | S. cerevisiae deletion strains, locus YOR136W, strain idh2, active compounds read low 0.999 | S. cerevisiae deletion strains, locus YOR144C, strain elg1, active compounds read low 1.01 | S. cerevisiae deletion strains, locus YOR184W, strain ser1, active compounds read low 0.88 | S. cerevisiae deletion strains, locus YOR265W, strain rbl2, active compounds read low 0.976 | S. cerevisiae deletion strains, locus YOR270C, strain vph1, active compounds read low 0.834 | S. cerevisiae deletion strains, locus YOR290C, strain snf2, active compounds read low 0.991 | S. cerevisiae deletion strains, locus YOR316C, strain cot1, active compounds read low 1.02 | S. cerevisiae deletion strains, locus YPL055C, strain LGE1, active compounds read low 0.987 | S. cerevisiae deletion strains, locus YPL078C, strain atp4, active compounds read low 1 | S. cerevisiae deletion strains, locus YPL106C, strain sse1, active compounds read low 0.986 | S. cerevisiae deletion strains, locus YPL240C, strain hsp82, active compounds read low 0.986 | S. cerevisiae deletion strains, locus YPL241C, strain CIN2, active compounds read low 0.998 | S. cerevisiae deletion strains, locus YPL256C, strain CLN2, active compounds read low 0.904 | S. cerevisiae deletion strains, locus YPR119W, strain clb2, active compounds read low 1.02 | S. cerevisiae deletion strains, locus YPR141C, strain kar3, active compounds read low 1.01 | S. cerevisiae deletion strains, locus YPR163C, strain tif3, active compounds read low 1 | S. cerevisiae deletion strains, locus YPR167C, strain met16, active compounds read low 1.02 | S. cerevisiae deletion strains, strain wtn01, active compounds read low 0.977 | S. cerevisiae strains, strain wild type, active compounds read low 0.996
